Shown are actives, neighbours in structure and some others; about 1.7% of the full set was active somewhere.
Anesthetic bind – qHTS Assay for Identification of Novel General Anesthetics | apoferritin/1-aminoanthracene competitive binding, fluorescence | AID 485281, 2010 | Potency, µM (doses to about 77.5 µM), actives largely listed as inhibitors | 350,000 tested, 0.074% active; further: nearly all actives have a fitted effect of over 20% in size
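Probe: 1-aminoanthracene (50% saturated, PBS). Protein: horse-spleen apoferritin, 10 uM. Incubation: 10 min, room temperature. Detection: 380 nm excitation, 535 nm emission. Analysis: normalized response, four-parameter Hill.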
TrxR1 substrate – qHTS Assay for Substrates of Mammalian Selenoprotein Thioredoxin Reductase 1 (TrxR1): qHTS | Thioredoxin reductase 1, cytoplasmic (Rattus norvegicus), O89049 | purified TrxR1 substrate turnover, NADPH consumption readout | Potency, µM (highest dose often 114 µM) | 390,000 tested, 0.01% active | AID 588456, 2011; further: nearly all actives have a fitted effect of over 50% in size
Target sequence (O89049 whole entry, looked up): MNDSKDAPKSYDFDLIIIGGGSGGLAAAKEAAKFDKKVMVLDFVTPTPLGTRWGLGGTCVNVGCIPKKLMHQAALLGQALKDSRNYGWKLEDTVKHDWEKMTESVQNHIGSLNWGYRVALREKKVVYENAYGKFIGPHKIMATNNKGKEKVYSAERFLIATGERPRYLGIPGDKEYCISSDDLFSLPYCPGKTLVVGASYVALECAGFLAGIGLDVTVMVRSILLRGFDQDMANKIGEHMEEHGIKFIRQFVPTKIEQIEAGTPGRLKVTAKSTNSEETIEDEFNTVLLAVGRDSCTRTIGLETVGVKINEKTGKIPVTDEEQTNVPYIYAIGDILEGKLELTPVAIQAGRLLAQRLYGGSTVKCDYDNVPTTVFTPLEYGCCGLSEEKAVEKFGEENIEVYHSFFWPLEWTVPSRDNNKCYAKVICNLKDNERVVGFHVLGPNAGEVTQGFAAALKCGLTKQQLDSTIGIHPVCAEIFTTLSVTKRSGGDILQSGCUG
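Rat TrxR1, dispensed at 90 nM, was prereduced with 400 uM NADPH (final) for 5 min at ~22 deg C, then incubated with compound 15 min before 400 uM selenite. A first-read NADPH fluorescence drop versus no-compound background flagged substrates.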
rTrxR1 inhibitor – qHTS Assay for Inhibitors of Mammalian Selenoprotein Thioredoxin Reductase 1 (TrxR1): qHTS; Thioredoxin reductase 1, cytoplasmic (Rattus norvegicus), O89049; recombinant rTrxR1, NADPH fluorescence consumption, selenite substrate; Potency, µM (top dose mostly 114 µM), actives largely listed as inhibitors; 390,000 tested, 1% active; AID 588453, 2011; further: nearly all actives have a fitted effect of over 65% in size
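Rat TrxR1 (90 nM in the dispensed reagent) was pre-reduced with 400 uM NADPH for 5 min at room temperature, then incubated with compound for 15 min. After 400 uM selenite was added, NADPH fluorescence (Ex 340/Em 450 nm) was followed for 8 min.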
Glioma ERSR ind – qHTS for Inducers of the Endoplasmic Reticulum Stress Response (ERSR) in Human Glioma: qHTS. AID 602332, 2012. Potency, µM, hits mostly activators. 420,000 tested, 0.02% active. U87-MG GRP78 promoter luciferase reporter, 16 h; further: series mostly up to about 76 µM; nearly all actives have a fitted effect of over 35% in size
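Stably transfected U87-MG glioma cells carrying a GRP78-based luciferase sensor; 16 h compound incubation. Luminescence end-point read 10 min after Bright-Glo addition at room temperature.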
ALOX12 inh – Primary qHTS assay for inhibitors of human arachidonate 12S-lipoxygenase (ALOX12): Round 2; Potency, µM (highest dose often 108 µM), usual class: inhibitors; purified 12hLO, xylenol orange hydroperoxide absorbance; Polyunsaturated fatty acid lipoxygenase ALOX12 (Homo sapiens), P18054; 580,000 tested, 1.1% active
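Purified human 12hLO (150 nM final) in 25 mM Hepes, 0.01% Triton X-100, pH 7.0 was preincubated 15 min at room temperature with compound. Then 40 uM arachidonic acid was added, 30 min. Hydroperoxide was read by Fe-XO absorbance ratio 573/405 nm.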
mIDH1 inhibitor – qHTS for Inhibitors of mutant isocitrate dehydrogenase 1 (IDH1): qHTS | IDH1-R132H enzyme, NADPH consumption, diaphorase/resazurin fluorescence | Potency, µM (series often up to 76.6 µM), hits mostly inhibitors | 390,000 tested, 0.093% active | AID 602179, 2012; further: nearly all actives have a fitted effect of over 65% in size
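IDH1-R132H (0.5 ug/mL) preincubated 30 min with compound, then NADPH (0.016 mM) and alpha-KG (2 mM) added; 80 min at RT, pH 7.5. Remaining NADPH coupled via diaphorase/resazurin to fluorescence (540/590 nm); concentration-response curves normalized to no-enzyme control.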
A number is an active result; – = inactive; ? = inconclusive; · = not tested or not shown; [ ] = another dose, or the depositor's remark. The call rests on the fitted dose curve; in most records, active means well fitted curve in the direction sought with a large enough effect; inconclusive means small, poorly fitted or top-dose-only effect, or another doubt; inactive means no such curve, though single readings can be large; an effect the other way counts as inactive or inconclusive.

SMILES	Anesthetic bind	TrxR1 substrate	rTrxR1 inhibitor	Glioma ERSR ind	ALOX12 inh	mIDH1 inhibitor
CC(=O)N1CCc2cc(S(=O)(=O)C(C)CC(=O)NCc3ccc(C)o3)ccc21 (centres undefined)	–	–	–	–	–	–
CCCCn1c(=O)c(CCc2ccccc2)nc2c1c(=O)[nH]c(=O)n2Cc1ccccc1	·	·	·	·	35.5µM	·
Cc1ccc(S(=O)(=O)NN(Cc2ccccc2)Cc2ccccc2)cc1	·	·	·	–	16µM	–
Cc1cc(Br)ccc1OCCNCc1ccccc1	–	–	–	–	6.31µM	–
O=C(NCc1ccccn1)c1ccc2nc(-c3ccccc3)c(-c3ccccc3)nc2c1	·	·	·	·	–	·
Cc1cccc(N2CCN(c3cc(C(=O)O)c4cc(NC(=O)C(C)(C)C)ccc4n3)CC2)c1	·	·	·	·	14µM	·
Cc1cccc(NC(=O)C2CC(=O)n3cnnc3S2)c1 (centres undefined)	–	–	7.1µM	–	?	–
Cc1cc(C)nc(SCc2cc(=O)c(OC(=O)c3ccco3)co2)n1	–	–	–	–	–	–
CC(=O)N1C[C@@H]2C[C@H]1C(=O)N(Cc1ccc(OC(F)(F)F)cc1)c1ccccc1O2	·	·	·	·	–	·
CC(=O)N1CCc2cc(Br)cc(S(=O)(=O)CCC(=O)N3CCN(c4ccccc4Cl)CC3)c21	–	–[2.29 µM]	–[2.29 µM]	–	–	–
O=C(c1ccco1)N1CCC(C2CCN(Cc3cccnc3)CC2)C1 (centres undefined)	·	·	·	·	–	·
Cc1csc(NC(=O)c2cc(-c3ccco3)nc3ccccc23)n1	–	–	?	–	25µM	–
CC(C)(C)c1ccc(/C=N/NC(=S)NCc2ccccc2)cc1	–	–	–	–	44.7µM	–
O=C(Cc1ccc(Br)cc1)Nc1cccc(S(=O)(=O)N2CCOCC2)c1	·	–	–	–	–	–
COCCn1c(C)cc(C(=O)CSc2nc3ccc(OC)cc3[nH]2)c1C	·	·	·	·	–	·
Cc1ccc(Cl)cc1-n1nc(-c2c(C)nc3scc(CC(=O)NCCC(C)C)n3c2=O)cc1C	·	·	·	·	–	·
Nc1nccnc1C(=O)NCc1ccc(Oc2cccc(F)c2)nc1	·	·	·	·	–	·
COC(=O)/C(C#N)=C/c1c(N2CCN(c3ccccc3)CC2)nc2ccccn2c1=O	–	–	–	–	·	–
O=C(CN1CCSc2ccccc21)N1CCCCC1	–	–	–	?	–	–
COC(=O)C1CCC(=S)N1C(=O)c1ccccc1 (centres undefined)	?	–[2.29 µM]	–[2.29 µM]	–	8.9µM	–
CCN(CC)CC1CCN(C(=O)c2cc(F)cc3nc(C)c(C)nc23)CC1	·	·	·	·	–	·
Cc1sc(/N=C/c2c[nH]c3ccccc23)c(C#N)c1C	·	·	·	·	20µM	·
COc1ccc(C(=O)COc2ccc3c(c2)OCO3)cc1OC	·	·	·	·	45µM	·
O=S(=O)(c1ccccc1)c1nc(-c2ccccc2)oc1N1CCCCC1	–	–	45µM	–	?	–
CCOC(=O)/C=C(/C)N1N=C(c2ccc(OC)cc2)CC1c1cccc([N+](=O)[O-])c1 (centres undefined)	–	–	50.1µM	–	?	–
SMILES	Anesthetic bind	TrxR1 substrate	rTrxR1 inhibitor	Glioma ERSR ind	ALOX12 inh	mIDH1 inhibitor
Cc1[nH]n2c(=O)cc(-c3ccc(Cl)cc3)nc2c1-c1ccc(F)cc1	·	·	·	·	22µM	·
CCCNC(=O)C1CN(S(=O)(=O)c2ccc(C)cc2)c2ccccc2O1 (centres undefined)	–	–	–[0.457 µM]	–	–	–
O=C(O)c1ccccc1SC1CC(=O)N(c2cccc3ccccc23)C1=O (centres undefined)	–	–	20µM	–	–	–
O=C(/C=C/c1ccc(Br)cc1)c1ccc(Cl)cc1	·	·	·	·	–	·
CC(C)NC(=O)N1CCC(c2noc(-c3ccncc3)n2)C1 (centres undefined)	·	·	·	·	–	·
O=C(NCc1cccnc1)/C(=C\c1ccc(-c2ccc(Br)cc2)o1)S(=O)(=O)c1ccccc1	–	–	32µM	–	–	–
O=C(C1CCCCN1S(=O)(=O)c1ccccc1)N1CCCC1 (centres undefined)	·	·	·	·	–	·
O=C(O)CN1C(=O)/C(=C\c2cc(Br)ccc2OCc2ccc(F)cc2)SC1=S	–	–	–	–	2.51µM	–
